Source: PubChem BioAssay AID1446 (The Scripps Research Institute Molecular Screening Center, 2008)
About 2,400 (1.1%) of roughly 220,000 compounds were called active. The list comes from a sample in which actives are over-represented; it also holds similar structures and randomly drawn compounds. Values without a mark were called inactive.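 The calls were made as follows: active = inhibition above the campaign mean plus 3 SD over all tested compounds (cut at about 24% in these data); inactive = the rest.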

Test: viability loss in Ba/F3 EpoR-JAK2V617F cells – cell-based, luminescence, JAK2V617F inhibitor project, primary screen (AID 1446);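 also: cytokine-independent growth of Ba/F3 cells driven by EpoR plus mutant JAK2; 0% = DMSO-treated cells and 100% = JAK inhibitor I control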
Settings: ATP luminescence, at 5.6 µM, hits give high values

SMILES | inhibition
Cc1ccc(-c2cc(C(F)(F)F)n3ncc(C(=O)N4CCCCC4c4cccnc4)c3n2)cc1 (centres undefined) | -1.34%
O=C1/C(=C\c2ccsc2)NC(=S)N1c1ccccc1 | -2.32%
COCCCNC(=O)C1CCN(c2ccc(N3CCOCC3)nn2)CC1 | -2.04%
COc1ccc(C2c3ccc(O)cc3Oc3ncn(CCCO)c(=N)c32)cc1OC (centres undefined) | -1.6%
CC(C)(C)c1ccc(C(=O)NCCn2c(N)c(C#N)c3nc4ccccc4nc32)cc1 | 1.57%
Cc1cc2ccccn2c1C(=O)c1cccc(S(=O)(=O)N2CCOCC2)c1 | -0.04%
COc1ccc(-c2cc(C(F)(F)F)nc(S(C)(=O)=O)n2)cc1OC | 37.9% (active)
COCCCNC(=O)/C=C/c1ccc(OCc2c(F)cccc2Cl)cc1 | -4.39%
COC(=O)N/N=C/c1cn(CCCOc2ccc(C)cc2)c2ccccc12 | -1.96%
COc1ccccc1CNC(=O)CNC(=O)c1cn(-c2ccccc2OC)c(=O)c2ccccc12 | -3.01%
CC1CCN(S(=O)(=O)c2ccc(S(=O)(=O)NCc3cccnc3)cc2)CC1 | 0.32%
COc1cc(C=O)ccc1Oc1nnnn1-c1ccccc1 | 1.87%
COc1cc(/C=C2/C(=O)ON=C2C)ccc1OCc1ccccc1F | -2.39%
C=CCc1cccc2cc(C(=O)Nc3ccc(NC(C)=O)cc3)c(=O)oc12 | -0.67%
COc1ccc2c(c1OC)C(=O)OC2Nc1nc(-c2ccccc2)cs1 (centres undefined) | 68.6% (active)
Cc1ccc(C(=O)NN(CCC#N)C2=NS(=O)(=O)c3ccccc32)cc1 | -4.16%
c1ccc2c(c1)CSc1sccc1C2=C1CCNCC1 | 45.9% (active)
CCOP(=O)(OCC)C(Nc1cccc(C)c1)c1ccc(F)cc1 (centres undefined) | -3.26%
Cn1c(-c2ccc(F)cc2)cnc1SCC(=O)NNC(=O)Cc1ccccc1 | 0.3%
CC1(C)C2CC=C(/C=N/NC(=O)C3CC3)C1C2 (centres undefined) | -1.08%
Cc1ccc(OCC(=O)N/N=C\c2ccco2)c(C)c1 | -7.98%
CC1(C)CC(=O)C=C(N2CCCC2)C1 | -0.55%

SMILES | inhibition
Nc1ccc(Oc2ccc(Cl)cc2)cc1 | 7.34%
COc1cc2c(cc1OC)CN(C(=O)c1cc(=O)c3ccccc3o1)CC2 | 15.9%
Cc1ccc(S(=O)(=O)N(C)C)cc1NC(=O)c1ccccc1Br | 2.86%
CC(C)(CCl)C(=O)Nc1ccc(Sc2ccc(F)cc2)cc1 | -2.48%
COc1cc2c(cc1OC)C(/C=C/c1ccco1)=NCC2 | 1.51%
CC(C)CC(COCc1ccc(Cl)cc1)N1CCN(C(=O)c2ccc(C(F)(F)F)cc2)CCC1=O (centres undefined) | -1.84%
CCOC(=O)C(Sc1ncc(C#N)c(N)n1)C(C)C (centres undefined) | -2.24%
CC#CC[N+](C)(C)CCCCCC | 35.9% (active)
COc1ccc(S(=O)(=O)NC(C)C)cc1C(=O)NC1CCCCC1 | -1.5%
Cn1ccc(=Nc2ccc(NC(=O)c3ccc(N=c4ccn(C)c5ccc([N+](=O)[O-])cc45)cc3)cc2)cc1 | 34.4% (active)
Cc1c(Cl)c([N+](=O)[O-])nn1CCCC(=O)NC(C)c1ccccc1 (centres undefined) | 0.46%
CCN1/C(=C\c2ccc3ccccc3[n+]2CC)Sc2cc(C)ccc21 | 99.7% (active)
CCCCC1S/C(=N/N=C/c2cccs2)NC1=O (centres undefined) | 1.12%
CCOc1ccc(-n2c(O)c(/C=N/Nc3nnc(C)c(=O)[nH]3)c3ccccc3c2=O)cc1 | -1.02%
Cc1ncc([N+](=O)[O-])n1CCOC(=O)c1ccc(Br)cc1 | -1.79%
COc1ccc(C2=NOC(C(=O)NCc3ccco3)C2)cc1OC (centres undefined) | 56.5% (active)
CC(NC(=O)C(=O)Nc1nccs1)c1ccccc1 (centres undefined) | -0.5%
Cc1ccc(-c2cnc(NC(=O)CCC(=O)N(C)Cc3ccccc3)n2C)cc1 | 40.1% (active)
O=C(Nc1ccccc1Cl)/C(Cl)=C(\Cl)S(=O)c1ccccc1 (centres undefined) | 102% (active)
Cc1cc(C)n(-c2cc(Oc3ccccc3)ncn2)n1 | 0.29%
O=[N+]([O-])c1ccc2nc(-c3ccccn3)[nH]c2c1 | 2.31%
Cc1nc(/N=C(\N)NC(=O)NC2CCCCC2)nc2ccccc12 | 2.92%

SMILES | inhibition
CCOC(=O)c1ccc(NC(=O)CSc2ncccn2)cc1 | -1.61%
COc1cccc(-n2c(=O)c3c(C)c(C(=O)N(C)C)sc3n(CC(=O)NCCc3ccc(OC)c(OC)c3)c2=O)c1 | 3.31%
CC(C)c1ccc(Nc2nnc(SCC(=O)c3nnc(-c4ccccc4)o3)s2)cc1 | 0.01%
CC(C)(C)NC(=O)COC(=O)c1cc(Br)ccc1Cl | -5.58%
CN1/C(=C\C(=O)c2cccnc2Cl)C(C)(C)c2ccccc21 | 2.48%
CCOC(=O)CSC1=C(C#N)C(c2sccc2C)CC(=O)N1 (centres undefined) | 83.5% (active)
COc1cc2c(cc1OC)CN(C(=O)c1ccc(S(=O)(=O)N3CCCCCC3)cc1)CC2 | 4.67%
CCc1ccc(NC(=O)N2CCN(c3ccccc3)CC2)cc1 | 0.49%
CCCCN1C(=O)/C(=C(/C#N)C(N)=O)c2ccccc21 | -3.07%
O=C(/C=C/c1ccc(OCc2c(F)cccc2Cl)cc1)N1CCOCC1 | 64.4% (active)
CC1(C)C2CC=C(/C=N/NC(=O)c3ccc(Cl)cc3)C1C2 (centres undefined) | -0.76%
COC(=O)Cn1c(O)c(N=NC(=O)OC)c2ccccc21 | -2.09%
CC1(C)CC(N2CCN(C(c3ccccc3)c3ccccc3)CC2)=CC(=[N+]2CCCCC2)C1 | 98.8% (active)
CN(C(=O)CSc1nnc(-c2n[nH]c3ccccc23)o1)c1ccccc1 | 2.55%
Cn1c(-c2ccccc2)c[n+]2c1CCCCC2 | -3.91%
CCOc1cc(C(=O)N2CCc3cc(OC)c(OC)cc3C2)ccc1OC(F)F | 82.7% (active)
O=c1cc(-c2ccccc2)[nH]c2cc(F)ccc12 | 70.7% (active)
CCC(=O)Nc1nc2ccccc2n1Cc1ccccc1C | -0.24%
Cc1ccc(Cl)cc1N1CCN(C(=O)c2cccc3c(=O)c(C)c(-c4ccccc4)oc23)CC1 | -6.79%
Cc1ccc(S(=O)(=O)N2CCOCC2)cc1C(=O)OC1CCCCC1=O (centres undefined) | 0.06%
